Results published in PubChem BioAssay AID1159580 (chemical genetic matrix, 2015).
Hit rate of the full screen: of about 5,500 compounds, about 2,000 (36%) were called active. Inconclusive results (about 18%) are left out. No stated cut-off is given here; in the data, active means normalized growth mostly below about 0.91 (no sharp cut-off); inconclusive means no clear call, values can overlap the other calls; inactive means mostly above about 0.92. The list shows a part of the results.

Test: chemical genetic growth profiling, strain panel (AID 1159580);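 further: tested at 20 µM; growth read once vehicle control cultures reached saturation at 30 °C; 1 = growth at the plate median or of vehicle wells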
Conditions: growth OD

Measured: normalized growth

NCC(N)C(=O)c1ccccc1 (stereo not drawn)
inactive: S. cerevisiae deletion strains, locus YJR043C, strain POL32, stronger effect = lower value 1.01 | S. cerevisiae deletion strains, locus YJR066W, strain TOR1, stronger effect = lower value 0.969 | S. cerevisiae deletion strains, locus YKL009W, strain mrt4, stronger effect = lower value 1.1 | S. cerevisiae deletion strains, locus YKL068W, stronger effect = lower value 1.03 | S. cerevisiae deletion strains, locus YKL085W, strain MDH1 (second series), stronger effect = lower value 1.02 | S. cerevisiae deletion strains, locus YKL085W, strain MDH1, stronger effect = lower value 1.02 | S. cerevisiae deletion strains, locus YKL160W, strain elf1, stronger effect = lower value 1.02 | S. cerevisiae deletion strains, locus YKL190W, strain CNB1, stronger effect = lower value 1.01 | S. cerevisiae deletion strains, locus YKR001C, strain vps1, stronger effect = lower value 0.979 | S. cerevisiae deletion strains, locus YKR026C, strain gcn3, stronger effect = lower value 1.02 | S. cerevisiae deletion strains, locus YKR091W, strain srl3, stronger effect = lower value 1.02 | S. cerevisiae deletion strains, locus YLL001W, strain dnm1, stronger effect = lower value 1.02 | S. cerevisiae deletion strains, locus YLL026W, stronger effect = lower value 1.03 | S. cerevisiae deletion strains, locus YLL041C, strain sdh2, stronger effect = lower value 1.02 | S. cerevisiae deletion strains, locus YLR027C, strain aat2, stronger effect = lower value 1.03 | S. cerevisiae deletion strains, locus YLR039C, strain RIC1, stronger effect = lower value 1.04 | S. cerevisiae deletion strains, locus YLR058C, strain SHM2, stronger effect = lower value 1.01 | S. cerevisiae deletion strains, locus YLR102C, strain apc9, stronger effect = lower value 0.992 | S. cerevisiae deletion strains, locus YLR113W, strain HOG1, stronger effect = lower value 0.949 | S. cerevisiae deletion strains, locus YLR221C, strain rsa3, stronger effect = lower value 1.04 | S. cerevisiae deletion strains, locus YLR258W, strain gsy2, stronger effect = lower value 1 | S. cerevisiae deletion strains, locus YLR262C, strain YPT6 (second series), stronger effect = lower value 1.03 | S. cerevisiae deletion strains, locus YLR262C, strain YPT6, stronger effect = lower value 1.06 | S. cerevisiae deletion strains, locus YLR268W, strain sec22, stronger effect = lower value 0.991 | S. cerevisiae deletion strains, locus YLR320W, strain mms22, stronger effect = lower value 1.04 | S. cerevisiae deletion strains, locus YLR330W, strain CHS5, stronger effect = lower value 1.04 | S. cerevisiae deletion strains, locus YLR342W, strain FKS1 (second series), stronger effect = lower value 0.985 | S. cerevisiae deletion strains, locus YLR342W, strain FKS1, stronger effect = lower value 1.01 | S. cerevisiae deletion strains, locus YLR357W, strain rsc2, stronger effect = lower value 1.03 | S. cerevisiae deletion strains, locus YLR370C, strain arc18, stronger effect = lower value 1.05 | S. cerevisiae deletion strains, locus YLR371W, strain rom2, stronger effect = lower value 1 | S. cerevisiae deletion strains, locus YLR384C, strain iki3, stronger effect = lower value 1.03 | S. cerevisiae deletion strains, locus YLR418C, strain cdc73, stronger effect = lower value 0.987 | S. cerevisiae deletion strains, locus YML016C, strain PPZ1, stronger effect = lower value 1 | S. cerevisiae deletion strains, locus YML032C, strain rad52, stronger effect = lower value 1.01 | S. cerevisiae deletion strains, locus YML120C, strain ndi1, stronger effect = lower value 1 | S. cerevisiae deletion strains, locus YML124C, strain tub3, stronger effect = lower value 1.01 | S. cerevisiae deletion strains, locus YMR058W, strain fet3, stronger effect = lower value 1.05 | S. cerevisiae deletion strains, locus YMR078C, strain ctf18, stronger effect = lower value 1.01 | S. cerevisiae deletion strains, locus YMR125W, strain sto1, stronger effect = lower value 1.01 | S. cerevisiae deletion strains, locus YMR129W, stronger effect = lower value 1.04 | S. cerevisiae deletion strains, locus YMR205C, strain PFK2, stronger effect = lower value 1.06 | S. cerevisiae deletion strains, locus YMR223W, strain ubp8, stronger effect = lower value 1.04 | S. cerevisiae deletion strains, locus YMR231W, strain pep5, stronger effect = lower value 1.03 | S. cerevisiae deletion strains, locus YMR307W, strain GAS1, stronger effect = lower value 0.964 | S. cerevisiae deletion strains, locus YNL067W, strain RPL9B, stronger effect = lower value 1 | S. cerevisiae deletion strains, locus YNL071W, strain lat1, stronger effect = lower value 1.02 | S. cerevisiae deletion strains, locus YNL153C, strain GIM3, stronger effect = lower value 1.01 | S. cerevisiae deletion strains, locus YNL183C, strain NPR1, stronger effect = lower value 0.901 | S. cerevisiae deletion strains, locus YNL209W, strain ssb2, stronger effect = lower value 1.03 | S. cerevisiae deletion strains, locus YNL233W, strain BNI4, stronger effect = lower value 1.02 | S. cerevisiae deletion strains, locus YNL248C, strain rpa49, stronger effect = lower value 1.03 | S. cerevisiae deletion strains, locus YNL250W, strain rad50, stronger effect = lower value 1.02 | S. cerevisiae deletion strains, locus YNL271C, strain bni1, stronger effect = lower value 1.01 | S. cerevisiae deletion strains, locus YNL298W, strain CLA4, stronger effect = lower value 1.01 | S. cerevisiae deletion strains, locus YNL307C, strain MCK1, stronger effect = lower value 0.996 | S. cerevisiae deletion strains, locus YNL322C, strain KRE1 (second series), stronger effect = lower value 1.01 | S. cerevisiae deletion strains, locus YNL322C, strain KRE1, stronger effect = lower value 1.01 | S. cerevisiae deletion strains, locus YNR049C, strain mso1, stronger effect = lower value 1.03 | S. cerevisiae deletion strains, locus YNR052C, strain pop2, stronger effect = lower value 0.994 | S. cerevisiae deletion strains, locus YOL012C, strain htz1 1.74 | S. cerevisiae deletion strains, locus YOL147C, strain pex11, stronger effect = lower value 0.993 | S. cerevisiae deletion strains, locus YOR001W, strain rrp6, stronger effect = lower value 1.04 | S. cerevisiae deletion strains, locus YOR061W, strain CKA2, stronger effect = lower value 1.01 | S. cerevisiae deletion strains, locus YOR069W, strain VPS5, stronger effect = lower value 1.01 | S. cerevisiae deletion strains, locus YOR070C, strain gyp1, stronger effect = lower value 1.04 | S. cerevisiae deletion strains, locus YOR080W, strain dia2, stronger effect = lower value 1.05 | S. cerevisiae deletion strains, locus YOR083W, strain WHI5, stronger effect = lower value 1.02 | S. cerevisiae deletion strains, locus YOR106W, strain vam3, stronger effect = lower value 1.02 | S. cerevisiae deletion strains, locus YOR136W, strain idh2, stronger effect = lower value 1.01 | S. cerevisiae deletion strains, locus YOR144C, strain elg1, stronger effect = lower value 0.996 | S. cerevisiae deletion strains, locus YOR184W, strain ser1, stronger effect = lower value 0.994 | S. cerevisiae deletion strains, locus YOR231W, strain MKK1, stronger effect = lower value 0.962 | S. cerevisiae deletion strains, locus YOR265W, strain rbl2, stronger effect = lower value 1.05 | S. cerevisiae deletion strains, locus YOR270C, strain vph1, stronger effect = lower value 1.11 | S. cerevisiae deletion strains, locus YOR290C, strain snf2, stronger effect = lower value 1 | S. cerevisiae deletion strains, locus YOR316C, strain cot1, stronger effect = lower value 0.993 | S. cerevisiae deletion strains, locus YPL051W, strain arl3, stronger effect = lower value 1.04 | S. cerevisiae deletion strains, locus YPL078C, strain atp4, stronger effect = lower value 1.02 | S. cerevisiae deletion strains, locus YPL106C, strain sse1, stronger effect = lower value 1.01 | S. cerevisiae deletion strains, locus YPL240C, strain hsp82, stronger effect = lower value 1.02 | S. cerevisiae deletion strains, locus YPL256C, strain CLN2, stronger effect = lower value 0.96 | S. cerevisiae deletion strains, locus YPR119W, strain clb2, stronger effect = lower value 0.999 | S. cerevisiae deletion strains, locus YPR141C, strain kar3, stronger effect = lower value 1.01 | S. cerevisiae deletion strains, locus YPR163C, strain tif3, stronger effect = lower value 0.995 | S. cerevisiae deletion strains, locus YPR167C, strain met16, stronger effect = lower value 1.01 | S. cerevisiae deletion strains, strain wtn01, stronger effect = lower value 0.999 | S. cerevisiae strains, strain wild type, stronger effect = lower value 1.02
